Hits are enriched below; roughly 3.5% of the tested compounds scored in any of these assays.
Mtb UGM inh: inhibitors of M. tuberculosis UDP-galactopyranose mutase; P9WIQ1; inhibition, % at 10 µM; purified UGM, fluorescence polarization probe displacement; actives 0.06% (n = 320,000); in the data active means inhibition above about 10%, passing the limit was not always enough
GDH-TPI inh: counter-screen for M. tuberculosis FBA inhibitors: GDH-TPI coupled enzymes | AID 588335 | inhibition, % at 4.8 µM | actives 1.2% (n = 360,000) | GDH-TPI coupled enzyme counterscreen, NADH absorbance; in the data active means inhibition above about 30%
Rv3671c protease: Rv3671c (M. tuberculosis) protease inhibition; P9WHR9; inhibition, % at 5.96 µM; actives 0.048% (n = 320,000); AID 2606; in the data active means inhibition above about 38%;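 further: extracellular domain of Rv3671c used as enzyme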
Target sequence (P9WHR9 whole entry, looked up, the tested form may be a part): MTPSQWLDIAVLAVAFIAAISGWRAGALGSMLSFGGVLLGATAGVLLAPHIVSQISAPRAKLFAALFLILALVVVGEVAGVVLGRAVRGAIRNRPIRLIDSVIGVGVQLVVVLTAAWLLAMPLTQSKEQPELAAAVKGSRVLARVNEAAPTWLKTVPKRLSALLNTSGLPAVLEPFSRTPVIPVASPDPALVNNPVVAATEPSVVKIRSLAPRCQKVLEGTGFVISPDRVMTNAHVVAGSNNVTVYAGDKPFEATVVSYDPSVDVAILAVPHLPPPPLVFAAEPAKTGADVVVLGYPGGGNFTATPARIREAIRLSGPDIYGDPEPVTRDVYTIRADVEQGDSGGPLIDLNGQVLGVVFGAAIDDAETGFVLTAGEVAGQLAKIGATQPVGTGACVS
FadD28 binding: inhibitors of Mycobacterium tuberculosis FadD28 bisubstrate binding; actives 0.22% (n = 360,000); inhibition, % at 12.5 µM; AID 588549; FadD28 bisubstrate probe binding, fluorescence polarization; in the data active means inhibition above about 8.5%, passing the limit was not always enough
FBA Mtb inh: Mtb fructose-bisphosphate aldolase inhibition; inhibition, % at 1 µM; purified M. tuberculosis FBA, fluorescence read-out; AID 588726; actives 2.3% (n = 360,000); P9WQA3; in the data active means inhibition above about 27%
Mtb hypoxia inh: Mtb hypoxia fluorescent reporter inhibition. AID 1159583. fluorescence inhibition, % (concentration not given with the values). actives 0.1% (n = 300,000). M. tuberculosis hypoxia-regulated fluorescent reporter, fluorescence; in the data active means fluorescence inhibition mostly above about 23%, no sharp cut-off; inactive means mostly below about 17%
Hits are given with their value; n = inactive; x = no result shown; + = active, no number.

SMILES	Mtb UGM inh	GDH-TPI inh	Rv3671c protease	FadD28 binding	FBA Mtb inh	Mtb hypoxia inh
COc1cc(C=NNS(=O)(=O)c2ccc3ccccc3c2)ccc1OCc1ccc(C(=O)O)cc1	x	x	x	x	x	n
CC1(C)CC(=O)c2sc(NS(=O)(=O)Cc3ccccc3)nc2C1	n	50	n	n	n	n
COc1ccccc1C(=O)N/N=C/c1ccc2c(c1)OCO2	n	n	n	n	n	x
CN(C)c1ccc(/C=N/NC(=O)CNC(=O)c2ccc3c(c2)OCCO3)cc1	n	39.8	n	n	n	x
Cc1nn(C)cc1/C=C/C(=O)c1ccccc1	n	36	n	n	n	n
N#Cc1cc2cc3c(cc2nc1N1CCOCC1)OCO3	n	n	n	n	112	x
CC(=NNC(=O)COc1ccc(C(C)(C)C)cc1)c1ccc(N2CCOCC2)cc1	x	x	x	x	x	n
COc1ccc(-c2c(C)c3ccc(O)cc3oc2=O)cc1OC	n	n	n	n	+	n
COc1cccc2cc(C(=O)Nc3cc(C)cc(C)c3)c(=NNS(=O)(=O)c3ccccc3)oc12	x	x	x	x	x	n
O=C(Nc1ccccc1)C1=CC(c2ccc3c(c2)OCO3)CC(OCCCCO)O1 (stereo not given)	x	x	x	x	x	n
N#Cc1ncc(N=Cc2ccc(N(CCCl)CCCl)cc2)s1	x	52.2	x	n	n	n
O=C(O)c1ccc(N2C(=O)c3cccc4cccc(c34)C2=O)cc1	n	38.1	x	n	n	n
COc1ccc2c(c1)CC/C(=C\c1ccc(OC)c(Cn3cccn3)c1)C2=O	n	38	n	n	n	n
CCN1CC2C3C(=O)N(C)C(=O)C3[C@](C)(C1=O)N2C(=O)c1ccccc1 (stereo not given in full)	x	x	x	x	x	n
Cc1c(C)c2ccc(O)c(CN3CCCC3)c2oc1=O	n	n	n	n	+	n
O=C(CNC(=O)c1ccncc1)NN=Cc1ccc(O)cc1O	x	x	x	x	x	n
COc1cc2cc(C(=O)NN=Cc3ccccc3Cl)[nH]c2cc1OC	x	x	x	x	x	n
Cc1c(C=N)c(O)n(C)c(=O)c1C#N	n	32.2	n	n	n	n
CCn1c(SCC(=O)NN=Cc2ccccc2OCC(=O)O)nnc1-c1ccc(OC)cc1	x	x	x	x	x	n
CC(C)n1c(=N)c(C(=O)NCCc2ccccc2)cc2c(=O)n3ccccc3nc21	n	n	n	n	+	n
Cc1c(CN2CCCCC2C)c(=O)n(-c2ccccc2)n1C (stereo not given)	n	n	n	n	n	n
CC=CC(=O)Nc1cccc(C2=NOC3(C2)CC(C(N)=O)N(C(=O)C=CCC)C3)c1 (stereo not given)	x	x	x	x	x	n
O=C(NN=Cc1ccccc1C(=O)O)c1ccc(NS(=O)(=O)c2cccs2)cc1	n	37	n	n	n	n
CC1=CC=CN2C1=NC(=O)CC2(C)C(=O)N(CC(=O)NC1CCCC1)c1cc(C)cc(C)c1 (stereo not given)	n	n	n	n	174	n
CC1CN(C(C)CO)C(=O)Cc2cc(NC(=O)CCC(F)(F)F)ccc2OC1CN(C)S(C)(=O)=O (stereo not given)	x	x	x	x	x	n
SMILES	Mtb UGM inh	GDH-TPI inh	Rv3671c protease	FadD28 binding	FBA Mtb inh	Mtb hypoxia inh
CC(C)(C)OC(=O)NCCC(=O)Oc1ccc2ccc(=O)oc2c1	n	n	n	n	+	x
O=C(NN=Cc1ccc(F)cc1)c1ccccc1NS(=O)(=O)c1cccs1	n	n	n	n	n	n
O=[N+]([O-])c1nn(-c2cccc(Cl)c2)n(O)c1=NCc1cccnc1	n	n	n	n	n	57
COc1cc(N=Nc2cccc(S(N)(=O)=O)c2)c2ccccc2c1N	n	n	n	9.7	n	n
C[N+](C)(C)CC(=O)NN=Cc1c2ccccc2cc2ccccc12	x	x	x	x	x	n
COc1cc(/C=C2\SC(=O)N(Cc3ccc(Cl)cc3)C2=O)cc([N+](=O)[O-])c1O	x	n	x	24.2	n	n
CCOc1c2ccccc2nn1CCOC	n	n	n	n	n	n
c1ccc(-c2ccc3c(c2)CNCc2cnnn2-3)cc1	x	x	x	n	n	x
CCOCCn1c(=NC(=O)c2cc3ccccc3oc2=O)sc2cc(S(N)(=O)=O)ccc21	n	45.6	n	n	n	x
C=CCn1ccc(=NC=C(C#N)C#N)c2ccccc21	36	n	n	n	n	x
CC(NC(=O)OC(C)(C)C)C(=O)Oc1ccc2ccc(=O)oc2c1 (stereo not given)	n	n	n	n	+	x
COc1cc(C=NNc2nc3c([nH]2)c(=O)n(C)c(=O)n3C)ccc1O	x	n	x	n	n	n
CCOc1cc(C2Nc3ccccc3NC3=C2C(=O)CC(C)(C)C3)ccc1OC(C)=O (stereo not given)	n	43	n	n	n	n
O=c1[nH]c2cc3c(cc2cc1C(c1nnnn1C1CCCCC1)N1CCSCC1)OCCO3 (stereo not given)	n	n	n	n	28	n
CCCCn1c(-c2ccc(C(C)(C)C)cc2)nc2cc3[nH]c(=O)c(C(C)C)nc3cc21	n	n	n	n	n	n
Cn1cc(C(=O)NN=Cc2cccc([N+](=O)[O-])c2)c2ccccc21	x	x	x	x	x	n
O=C(NN=Cc1c[nH]c2ccccc12)c1cccc([N+](=O)[O-])c1	x	x	x	x	x	n
Cc1occc(=O)c1OCc1c(F)cccc1Cl	n	n	n	n	n	n
NC(CO)c1cn(C(Cc2cc3ccccc3[nH]2)C(=O)N2CCNCC2)nn1 (stereo not given)	x	x	x	x	x	n
Cc1[nH]c(C(=O)N/N=C/c2ccc(C(=O)O)cc2)c(C)c1C(=O)N/N=C/c1ccc(C(=O)O)cc1	n	74	n	n	n	x
CCCCOc1ccc(/C=N/NC(=S)Nc2cc(C)ccc2C)cc1	n	40	n	n	n	x
COc1cccc(C=NNc2ccc(S(=O)(=O)Nc3ccccc3C(=O)O)cc2[N+](=O)[O-])c1O	x	x	x	x	x	n
COCc1c(C(=O)Nc2nnc(C3CC3)s2)oc2ccccc12	x	44	x	n	n	x
CCCN(CCC)CCCNC(=O)c1cc2cc3ccc(Cl)cc3nc2o1	n	n	n	n	n	n
Cc1ccc(CNc2oc(-c3cccs3)nc2C#N)cc1	n	n	n	n	+	n
SMILES	Mtb UGM inh	GDH-TPI inh	Rv3671c protease	FadD28 binding	FBA Mtb inh	Mtb hypoxia inh
Cc1cccc(NC(=O)COC(=O)c2cccc(S(=O)(=O)N3CCCCCC3)c2)c1	n	n	n	10	n	n
Cc1ccc(C2C3C(=O)N(C)C(=O)C3[C@]3(C)C(=O)N(Cc4ccc(-c5ccccc5)cc4)CC(=O)N23)o1 (stereo not given in full)	x	x	x	x	x	n
CCOC(=O)c1cc(-c2cccs2)nc2c1c(C)nn2-c1ccccn1	n	37	n	n	n	n
COc1ccc(C=NNC(=O)c2cccc(Br)c2)cc1COc1ccccn1	x	x	x	x	x	n
COc1cc(NC(=O)CCl)ccc(=O)c1	x	42	x	n	n	x
Cc1ccc(-n2ccc(=O)c(C(=O)Nc3ccc(S(=O)(=O)Nc4nccc(C)n4)cc3)n2)cc1	n	35.3	n	n	n	n
CC(C)OCCCn1c(=N)c(S(=O)(=O)c2ccccc2)cc2c(=O)n3ccccc3nc21	n	n	n	n	n	n
Cc1cccc(C2C3C(=O)N(Cc4ccccc4)C(=O)C3[C@]3(Cc4ccccc4)C(=O)N(c4cccc(F)c4)C(=O)N23)c1 (stereo not given in full)	x	x	x	x	x	n
